From PubChem BioAssay

Experiment: probe aLefty1 binding on compound microarray – biochemical, small-molecule microarray, 635/667 nm fluorescence, primary screen (AID 1153);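 note: score merges spot fluorescence with signal-to-noise ratio from the scanned slide images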
Conditions: higher = more signal

Q: For `COC(=O)C=C(CC(O)c1cccc(Cl)c1)OC` (stereo unspecified), which composite z-score is on record?
A: 1.6

Q: With `COC(=O)[C@@]1(Cc2ccccc2)[C@H]2c3cc(C(=O)N4CCCC4)n(CC4CC4)c3C[C@H]2CN1C(=O)c1ccccc1` as the molecule, how does the composite z-score read?
A: 1.54

Q: With `COCCOC(=O)N1C(=O)[C@@]2(c3cc(C#CCCO)ccc31)[C@H](c1ccc(OCCO)cc1)N1[C@H](c3ccccc3)[C@H](c3ccccc3)OC(=O)[C@H]1[C@@H]2C(=O)N1CCN(c2ncccn2)CC1` as the molecule, how does the composite z-score read?
A: 0.372

Q: Which composite z-score does the source give for `COC(=O)[C@@]1(Cc2ccc(F)cc2)[C@H]2c3cc(C(=O)N(C)C)n(Cc4ccc(S(C)(=O)=O)cc4)c3C[C@H]2CN1C(=O)c1ccccc1` here?
A: 0.277

Q: Which composite z-score does the source give for `CCC(CC)C(O)C1C=CC2C(=O)N(C)C(=O)C2N1Nc1ccccc1` (stereo unspecified) here?
A: 0.173

Q: For `C=CCNC(=O)[C@@H]1[C@H]2C(=O)O[C@H](c3ccccc3)[C@H](c3ccccc3)N2[C@H](c2ccc(OCCO)cc2)[C@@]12C(=O)Nc1ccc(C#CCCO)cc12`, which composite z-score is on record?
A: 0.656

Q: Which composite z-score does the source give for `O=C(NCc1ccc(F)cc1)[C@H]1C[C@H]2C(=O)N[C@@H](Cc3ccccc3)C(=O)N2[C@H]1c1ccc(O)cc1` here?
A: -0.0601

Q: Which composite z-score does the source give for `COC(=O)[C@@]1(Cc2ccc(F)cc2)[C@H]2c3cc(C(=O)N4CCCC4)n(Cc4cc(C)n(C)n4)c3C[C@H]2CN1C(=O)c1ccccc1` here?
A: 0.291

Q: Which composite z-score does the source give for `C=CC[C@]1(C(=O)N2CCCCC2)N=C(c2ccc(OCCCO)cc2)O[C@H]1c1ccccc1` here?
A: 0.629

Q: Which composite z-score does the source give for `CN1C(=O)C2C=CC(C(O)C3CCCCC3)N(Nc3ccc([N+](=O)[O-])cc3[N+](=O)[O-])C2C1=O` (stereo unspecified) here?
A: 0.181

Q: For `C=C(C)C1C(=C)CN([C@H](CO)c2ccccc2)C1=O` (stereo partly specified), which composite z-score is on record?
A: -0.285
